MITF act: activators of MITF-driven TRPM1 promoter activity in SK-MEL-5 cells; SK-MEL-5 TRPM1-promoter luciferase, 24 h; % of positive control, neutral wells = 0; 0.75% of 300,000 active; activation, % at 12.5 µM; AID 588334;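 active = mean activation of at least 80% with every replicate also reaching 80%; inconclusive = mean reaches 80% but some replicate falls short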
Wnt act: activators of Wnt/beta-catenin signaling; 1.2% of 300,000 active; activation, % at 9.35 µM; AID 743398; Wnt/beta-catenin reporter cell assay, activator, plate reader; in the data active = activation above about 30%, passing the limit was not always enough; inconclusive = no clear call, values can overlap the other calls
FGF22 binding: FGF22 (human) thermal shift binding; Q9HCT0; recombinant FGF22 thermal shift, SYPRO orange fluorescence; percent of sucrose octasulfate shift, DMSO zero; activity (Tm shift, normalised), % at 9.99 µM; 1.5% of 340,000 active; AID 651658;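 active = mean Tm shift, scaled 0 neutral to 100 positive control, at about 1.3% or above, every replicate too, limit read from the data; inconclusive = no clear call, values can overlap the other calls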
esBAF inh: blocks esBAF chromatin remodeling in mouse ES cells; 2% of 350,000 active; Bmi1-luciferase knock-in reporter, 24 h; 100% = twice the neutral-well signal; reporter increase, % at 12.5 µM; in the data active = activation above about 40%; inconclusive = no clear call, values can overlap the other calls;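 also: a rise in the Bmi1 reporter signal indicates esBAF inhibition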
SMARCA2 act: activators of SMARCA2 function; MG213 cells, MMTV-luciferase reporter, dexamethasone, overnight; activation, % at 9.1 µM; 1% of 370,000 active; in the data active = activation above about 7.8%
MLL AF4-AF9 inh: blocks AF4 peptide binding to human AF9. inhibition, % at 10 µM. AID 651704. AlphaScreen, biotin-AF4 peptide binding to FLAG-AF9. 0.47% of 350,000 active;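 active = every replicate reaching a set inhibition limit, whatever the replicate mean, cut at about 25% in these data; inconclusive = mean inhibition reaches that limit but some replicates miss it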
Target sequence (P42568 whole entry, looked up): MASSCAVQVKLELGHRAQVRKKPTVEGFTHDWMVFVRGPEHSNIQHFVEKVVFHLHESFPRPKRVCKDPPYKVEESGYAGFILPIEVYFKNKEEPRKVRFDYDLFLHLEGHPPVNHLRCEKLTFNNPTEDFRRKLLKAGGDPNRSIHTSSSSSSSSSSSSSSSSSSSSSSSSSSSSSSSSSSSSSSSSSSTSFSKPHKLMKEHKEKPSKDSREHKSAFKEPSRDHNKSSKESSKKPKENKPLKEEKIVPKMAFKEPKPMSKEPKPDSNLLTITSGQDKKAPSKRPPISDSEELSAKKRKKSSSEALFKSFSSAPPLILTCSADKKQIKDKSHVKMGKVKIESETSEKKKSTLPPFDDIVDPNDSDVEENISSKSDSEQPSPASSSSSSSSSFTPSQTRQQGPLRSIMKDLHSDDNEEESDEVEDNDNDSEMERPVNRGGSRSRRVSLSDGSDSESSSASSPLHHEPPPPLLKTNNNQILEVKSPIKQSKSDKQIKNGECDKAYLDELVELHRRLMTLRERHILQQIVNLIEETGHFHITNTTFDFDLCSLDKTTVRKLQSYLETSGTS
Of the large screens only hits and unclear results are named; the others gave an inactive call. Shown are actives, neighbours in structure and some others; about 4.3% of the full set was active somewhere.

CC1CCN(C(=O)Cn2nnc(-c3cccs3)n2)CC1	esBAF inh 48.4
Cc1c(CCOC(=O)c2ccc(N3CCOCC3)c([N+](=O)[O-])c2)sc[n+]1CC#N	none
CCCNC(=O)N(C)C[C@@H]1Oc2cc(C#CC3CC3)ccc2S(=O)(=O)N([C@H](C)CO)C[C@@H]1C	none (no result: MITF act, Wnt act, SMARCA2 act)
COc1ccccc1C(=O)Nc1nnc(-c2ccc(F)cc2)s1	esBAF inh 51.7 (no result: MITF act)
Cc1nc(OCC(C)C)c2sc3nc4c(cc3c2n1)COC(C)(C)C4	Wnt act 52 (no result: MITF act, esBAF inh)
COc1ccccc1C(=O)/C=C/c1ccc(N2CCCCC2)c([N+](=O)[O-])c1	none
CC(C)CN1CCN(Cc2ccc3ncccc3c2)CC1CCO (stereo not drawn)	FGF22 binding 43.8
CN(C)CC(=O)Nc1ccc2c(c1)[C@@H]1C[C@@H](CC(=O)N3CCN(C)CC3)O[C@H](CO)[C@@H]1O2	none (no result: MITF act, Wnt act, FGF22 binding, SMARCA2 act)
COc1ccc(-c2nc(N)nc(N)n2)c(O)c1	esBAF inh 47.9
c1cncc(-c2nc3ccccc3s2)c1	MITF act 85, Wnt act inconclusive, esBAF inh inconclusive
O=C(O)[C@H]1[C@H](CO)[C@H]2Cn3c(ccc(-c4ccccc4F)c3=O)[C@H]2N1C(=O)c1cnccn1	none (no result: MITF act, Wnt act, SMARCA2 act)
Cc1ccc(NC(=O)CC2CCCC2)c(Br)c1	esBAF inh 50
OC[C@@H]1Nc2ccc(C3=CCCCC3)cc2[C@@H]2[C@H]1CCN2Cc1nccs1	MLL AF4-AF9 inh 25 (no result: MITF act, Wnt act, FGF22 binding, esBAF inh, SMARCA2 act)
COc1cc(/C=C2/CCC/C(=C\c3cc(O)c(OC)c(Cl)c3)C2=O)cc(Cl)c1O	Wnt act 41.4 (no result: FGF22 binding, MLL AF4-AF9 inh)
O=C(Nc1nc2ccccc2[nH]1)c1cccc(F)c1	Wnt act 31.4
CC(C)Nc1oc(-c2cccc3ccccc23)nc1C#N	MITF act 85.7 (no result: Wnt act, FGF22 binding, MLL AF4-AF9 inh)
CCOC(=O)c1cc(-c2ccccc2)nn1Cc1cc(CC)no1	esBAF inh 61.2
O=c1c2cc([N+](=O)[O-])ccc2sn1-c1ccccc1	none (no result: MITF act)
O=C1C=C(c2cc3ccccc3s2)CCC1	MITF act 106, esBAF inh 74 (no result: FGF22 binding, MLL AF4-AF9 inh)
CCCS(=O)(=O)N1CCN(Cc2c[nH]c3ccccc23)CC1	FGF22 binding 43
Cc1cc(C(=O)COC(=O)C2=COCCO2)c(C)n1-c1ccc2c(c1)OCO2	none (no result: FGF22 binding, MLL AF4-AF9 inh)
Cc1cccc(CCNC(=O)c2ccc3c(c2)ncn3C2CCCCC2)c1	none (no result: MITF act, Wnt act, FGF22 binding, esBAF inh, MLL AF4-AF9 inh)
O=C(NNC(=O)c1cccs1)c1ccc([N+](=O)[O-])cc1	FGF22 binding 43.5 (no result: MITF act, esBAF inh)
CNC(=O)/C(C#N)=C\c1ccc(CNS(=O)(=O)c2ccccc2)o1	none (no result: Wnt act, FGF22 binding, esBAF inh, MLL AF4-AF9 inh)
COc1ccc(-c2cn3ccccc3n2)cc1	none
O=C1CSC(=S)N1N=Cc1ccccc1O	none (no result: esBAF inh)
CC(NC(=O)COC(=O)/C=C/c1ccc([N+](=O)[O-])cc1)c1ccccc1 (stereo not drawn)	none (no result: Wnt act, esBAF inh)
COc1cccc2sc(NNC(=O)C3=COCCO3)nc12	esBAF inh 46.5
COc1ccc(CN(C)C[C@@H]2OCCCC[C@H](C)Oc3ccc(NC(=O)c4ccncc4)cc3C(=O)N([C@@H](C)CO)C[C@H]2C)cc1	none (no result: MITF act, Wnt act, esBAF inh, SMARCA2 act)
CCC(C)NC(=O)C1=CCN(S(=O)(=O)c2ccc(C)cc2)CC1 (stereo not drawn)	none
O=C(O)c1cccnc1SCc1cn2cc(Cl)ccc2n1	none
CCOc1ccc(C(=O)Nc2ccc(Cl)cn2)cc1Cl	MITF act 103, Wnt act inconclusive, esBAF inh 132 (no result: FGF22 binding, MLL AF4-AF9 inh)
COc1ccc(CN(C)C[C@@H]2OCCCC[C@H](C)Oc3ccc(NC(=O)CCCN(C)C)cc3C(=O)N([C@H](C)CO)C[C@@H]2C)cc1	none (no result: MITF act, Wnt act, SMARCA2 act)
O=C(NCC1CCCO1)c1ccc(-c2ccccc2Cl)o1 (stereo not drawn)	MITF act 130 (no result: esBAF inh)
CSc1ccccc1NC(=O)Nc1ccc(Cl)cc1	esBAF inh 49.6 (no result: FGF22 binding, MLL AF4-AF9 inh)
C[C@@H]1CN([C@@H](C)CO)S(=O)(=O)c2ccc(-c3ccc(F)cc3)cc2O[C@@H]1CN(C)C(=O)C1CC1	none (no result: MITF act, Wnt act, FGF22 binding, SMARCA2 act, MLL AF4-AF9 inh)
Cn1c(CCNC(=O)c2cc(COc3ccc(F)c(F)c3)on2)nc2ccccc21	none
O=C1N(CCS(=O)(=O)c2ccccc2)Cc2ccccc2C[C@]12N=C(c1ccc(OCCCO)cc1)O[C@@H]2c1ccccc1	none (no result: MITF act, Wnt act, esBAF inh, SMARCA2 act)
CN(C)S(=O)(=O)Oc1cccc(C(=O)Nc2cccc(Cl)c2)c1	Wnt act 31, esBAF inh 44 (no result: MITF act, FGF22 binding, MLL AF4-AF9 inh)
CCNc1oc(-c2cccc3ccccc23)nc1C#N	esBAF inh 59.8 (no result: Wnt act, FGF22 binding, MLL AF4-AF9 inh)
C=CCN(CC(=O)Nc1cccnc1)S(=O)(=O)c1ccc(Cl)cc1	Wnt act 37
CC1(C)C[C@H](O)[C@]2(CO)[C@H](O)C[C@]3(C)C(=CCC4[C@@]5(C)CC[C@H](O)C(C)(C)C5CC[C@]43C)[C@@H]2C1 (stereo partly drawn)	MLL AF4-AF9 inh 46.0

Assay outcomes (PubChem)
